# The list is not random: actives were taken first. Their share in the collection is about 3.4%.
# TMEM16A inh: inhibitors of mouse TMEM16A calcium-activated chloride channel; HEK293 TMEM16A/YFP iodide influx fluorescence, ionomycin; 1.2% of 310,000 active; AID 588511; Q8BHY3; normalized B-score (activity score, 25-100; higher = stronger inhibition) at 10 µM;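 active = ratio plate-corrected score three or more library SD toward inhibition, starting fluorescence score within five deviations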;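 note: score derived from kinetic fluorescence span divided by baseline fluorescence per well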
# NTR1 ag: activates human neurotensin receptor 1; NTR1-U2OS beta-arrestin-GFP spot imaging, agonist mode; 0.17% of 330,000 active; activation, % at 20 µM; AID 493036;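 active = activation at or above 40% of the spot to cytoplasm intensity ratio, with at least 20 cells analyzed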;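 note: 0% = DMSO without peptide and 100% = 100 nM NTR1 peptide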
# Target sequence (P30989 whole entry, looked up): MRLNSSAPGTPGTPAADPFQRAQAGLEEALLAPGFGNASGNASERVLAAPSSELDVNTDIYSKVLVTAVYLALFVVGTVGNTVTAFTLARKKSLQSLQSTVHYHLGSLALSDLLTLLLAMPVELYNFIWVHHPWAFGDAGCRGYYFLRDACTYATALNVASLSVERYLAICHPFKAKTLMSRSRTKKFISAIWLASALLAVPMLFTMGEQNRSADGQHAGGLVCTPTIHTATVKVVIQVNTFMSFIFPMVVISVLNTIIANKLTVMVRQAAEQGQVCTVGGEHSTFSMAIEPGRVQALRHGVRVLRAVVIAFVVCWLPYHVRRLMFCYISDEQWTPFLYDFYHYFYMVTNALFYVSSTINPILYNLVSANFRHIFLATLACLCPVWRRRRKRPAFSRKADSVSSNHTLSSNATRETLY
# MEKK3 PB1 HTS: MEKK3-MEK5 PB1 interaction, increase or decrease. binding response (% of control), % at 10 µM. AID 1529. bead-based flow cytometry, Alexa488-MEK5 binding to MEKK3; actives lie on both sides; 0 = blocked by unlabeled MEK5, 100 = vehicle. Q99759. 1.4% of 290,000 active;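 active = binding response more than 3 SD above or below the average of its plate-row segment, actives on both sides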;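 note: Alexa488 bead fluorescence after subtracting the streptavidin-only scavenger bead signal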
# MEKK2 mut-MEK5: signal of MEK5 binding to mutant human MEKK2 PB1 domain; bead flow cytometry, Alexa488-MEK5 binding to MEKK2 mutant; 0.35% of 290,000 active; AID 1530; percent response, % at 10 µM; in the data active = percent response above about 24%, passing the limit was not always enough
# MEKK2 WT-MEK5: raises or lowers MEK5 binding to wildtype human MEKK2 PB1 domain; Q9Y2U5; bead flow cytometry, Alexa488-MEK5 binding to MEKK2 WT; actives lie on both sides; binding response (% of control), % at 10 µM; 1.1% of 290,000 active; in the data active = binding response below about 67% or above about 130%
# TMEM16A act: activates or potentiates the mouse TMEM16A chloride channel | B-score at 10 µM | HEK293 TMEM16A/YFP-H148Q/I152L, iodide quench fluorescence; active compounds read low | AID 623877 | 0.3% of 340,000 active;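 active = fluorescence-ratio B-score plate-corrected deviation score at least 3 library SD below zero, with starting fluorescence score within 5 deviations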;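 note: channel opened by trigger with iodide after compound preincubation; score built on the fluorescence ratio of max minus min over baseline; more negative score means more quench and so TMEM16A activation or potentiation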
# MEKK2wt confirm: raises or lowers MEK5 binding to wildtype human MEKK2, retest. shares compounds with MEKK3 PB1 HTS. bead flow cytometry, Alexa488-MEK5 binding to MEKK2 WT; actives lie on both sides. binding response (% of control), % at 10 µM. 2.4% of 5,900 active. AID 1892; in the data active = binding response below about 16% or above about 210%; inactive = in between
# MEKK2mut confirm: signal of MEK5 binding to mutant human MEKK2, retest; 2% of 5,900 active; bead flow cytometry, Alexa488-MEK5 binding to MEKK2 mutant; shares compounds with MEKK3 PB1 HTS; AID 1893; percent response, % at 10 µM; in the data active = percent response mostly above about 71%, no sharp cut-off; inactive = mostly below about 38%;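 note: higher means compound restores mutant binding toward wildtype level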
# MEKK3-MEK5 inh: MEKK3-MEK5 PB1 inhibition, single concentration confirmation; shares compounds with MEKK3 PB1 HTS; bead flow cytometry, Alexa488-MEK5 binding to MEKK3; active compounds read low; binding response (% of control), % at 10 µM; 1.8% of 5,900 active; AID 1894;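 active = binding response below 72% of control, or above a set upper limit, though filed actives all read lower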;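 note: 100% = DMSO only wells and 0% = binding blocked by excess unlabeled MEK5; lower values mean stronger disruption of MEK5 binding to MEKK3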
# Numbers without * were called inactive; i = inactive; / = not tested or not shown; [ ] = dose if it differs, or a comment.
SMILES,TMEM16A inh,NTR1 ag,MEKK3 PB1 HTS,MEKK2 mut-MEK5,MEKK2 WT-MEK5,TMEM16A act,MEKK2wt confirm,MEKK2mut confirm,MEKK3-MEK5 inh
CN1CCN(C2=Cc3ccccc3Sc3cc(F)ccc32)CC1,i,2.0,97.0,11.0,136.0*,i,149.0,37.0,113.0
Cc1c(C(=O)NCCSCc2c(F)cccc2Cl)cnn1-c1ccc(Cl)cc1,i,3.0,129.0*,28.0,128.0,i,97.0,-3.0,102.0
CS(=O)(=O)Nc1cccc(C(=O)OCCCOc2ccc(F)cc2)c1,i,2.6,64.0*[inhibitor],-8.0,31.0*[inhibitor],i,99.0,-3.0,103.0
O=[N+]([O-])c1c(C(Cl)Cl)nn(-c2ccccc2)c1N1CCCC1,i,3.1,102.0,-2.0,99.0,i,/,/,/
Clc1ccc(SCc2cc(-c3ccc(Cl)cc3)on2)cc1,i,0.4,116.0,10.0,115.0,i,/,/,/
Cc1ccc(Nc2nc(-c3cccnc3)nc3ccccc23)cc1,i,21.5,102.0,8.0,106.0,i,/,/,/
O=C(CSc1ccc(C(F)(F)F)cc1[N+](=O)[O-])Nc1ccc2ccccc2c1,i,2.2,194.0*,0.0,106.0,i,96.0,-6.0,99.0
CCCCCCn1c2c(c(=N)c3c1CCC3)CCC2,i,5.4,98.0,-2.0,98.0,i,/,/,/
COc1ncnc2c1sc1nc(-c3ccccc3)c3c(c12)CCCC3,i,4.1,146.0*,0.0,107.0,i,96.0,-3.0,102.0
Cc1ccc(CN2CCN(CC(=O)N=Nc3c(O)[nH]c4ccccc34)CC2)cc1,i,1.1,96.0,7.0,89.0,i,/,/,/
CC1(C)OC(=O)N(c2ccccc2)C12C=Cc1c(ccc3ccccc13)O2 (stereo unspecified),i,5.8,113.0,3.0,100.0,i,/,/,/
Cc1nc(N2CCN(Cc3ccccc3)CC2)c(C#N)c2c1COC(C)(C)C2,i,4.4,79.0*[inhibitor],1.0,97.0,i,104.0,-1.0,100.0
O=C(COC(=O)CCSc1ccc(Cl)cc1)NCc1ccco1,i,0.6,103.0,7.0,101.0,i,/,/,/
Cc1ccc(Cn2cc(S(=O)(=O)c3ccc(Cl)cc3)c(=O)c3cc(F)ccc32)cc1,i,2.3,132.0*,0.0,102.0,i,95.0,-8.0,102.0
CN1CCN(C(=O)c2ccc(-c3cccs3)s2)CC1,i,0.7,99.0,-1.0,101.0,i,/,/,/
Cn1c(C(=O)N2CCN(C(=O)c3ccco3)CC2)cc2c(=O)n3ccccc3nc21,i,-1.5,138.0*,6.0,129.0,i,96.0,-5.0,97.0
S=c1[nH]ccn1Cc1ccccc1,i,-0.3,63.0,-12.0,70.0,i,/,/,/
Cc1ccc(C(=O)NCCN2CCNC2=O)cc1,i,0.2,129.0*,28.0,131.0,i,101.0,1.0,99.0
O=C(CSc1ccc2nnc(-c3ccc(F)cc3)n2n1)N1CCCc2ccccc21,i,4.6,134.0*,0.0,102.0,i,101.0,5.0,104.0
COc1ccccc1N(CC(=O)NCc1ccco1)C(=O)CCC(=O)Nc1ccccn1,i,3.3,97.0,3.0,94.0,i,/,/,/
Brc1ccc(-c2nnc(-c3cccnc3)c3conc23)cc1,i,0.7,80.0*[inhibitor],-5.0,78.0,/,99.0,1.0,102.0
COC(=O)c1ccccc1S(=O)(=O)N1CCC(C(=O)N(C)CCOc2ccccc2)CC1,i,-0.2,/,/,/,i,/,/,/
O=C(Nc1ccc(N2CCN(c3ccc(C(F)(F)F)cn3)CC2)nc1)c1cccs1,i,0.6,104.0,13.0,100.0,i,/,/,/
OC1(c2ccc3ccccc3c2)CCN(Cc2ccccc2)C1 (stereo unspecified),i,4.2,112.0,28.0*,130.0,i,110.0,6.0,103.0
Cc1ccc(Nc2nc(NCCO)c3ccccc3n2)cc1C,i,1.5,108.0,14.0,160.0*,i,142.0,33.0,104.0
SMILES,TMEM16A inh,NTR1 ag,MEKK3 PB1 HTS,MEKK2 mut-MEK5,MEKK2 WT-MEK5,TMEM16A act,MEKK2wt confirm,MEKK2mut confirm,MEKK3-MEK5 inh
CC(C)CC(=O)NC(=S)Nc1nc(-c2ccc(Cl)cc2)cs1,i,11.0,155.0*,0.0,104.0,i,102.0,0.0,100.0
COc1cccc(Nc2c3c(nc4c(-c5ccccc5)c(C)nn24)CCC3)c1,i,8.7,132.0*,1.0,115.0,i,30.0,-19.0,56.0*
COc1ccccc1Nc1nc(NCCO)c2ccccc2n1,/,0.0,110.0,1.0,103.0,/,/,/,/
O=C1OC(c2cccs2)=N/C1=C/c1ccc(-c2cccc(C(=O)O)c2)o1,/,/,100.0,-4.0,90.0,i,/,/,/
C=C(C)COc1ccc2c(C)c(CC(=O)N3C[C@H]4C[C@@H](C3)c3cccc(=O)n3C4)c(=O)oc2c1C,i,4.2,101.0,1.0,105.0,i,/,/,/
Cc1ccc(C(=O)NC(=S)Nc2nc(-c3cccc([N+](=O)[O-])c3)cs2)c(Cl)c1,i,5.6,45.0*[inhibitor],-16.0,51.0,i,103.0,-2.0,103.0
CCN(CC)c1ccc(NC(=O)c2cccnc2)cc1,i,0.6,110.0,13.0,134.0*,i,96.0,-4.0,99.0
CC1CN(Cc2cc(=O)[nH]c(C3CC3)n2)CC(C)O1 (stereo unspecified),i,-2.0,2.0*[inhibitor],-16.0,3.0*[inhibitor],i,106.0,5.0,103.0
O=C(CSc1nnc(-c2c[nH]c3ccccc23)o1)c1ccc(-c2ccccc2)cc1,i,13.1,121.0,0.0,98.0,i,/,/,/
Cc1nc2c(Cl)cccc2[nH]1,i,4.3,106.0,10.0,108.0,i,/,/,/
Cc1ccc(S(=O)(=O)NCCS(=O)(=O)N2CCN(c3ccc(F)cc3)CC2)cc1,i,2.7,/,/,/,i,/,/,/
CN(C)CCCNc1ccc(-c2cc(Nc3cccc(Cl)c3)ncn2)cn1,i,-0.2,93.0,15.0,159.0*,i,137.0,14.0,106.0

# Screening results from PubChem BioAssay.
